CYP2C19 inhib: blocks human cytochrome P450 2C19; P33261; CYP2C19 Supersomes, luciferin-H EGE luminescence, 30 min; inhibition, % at 5 µM; 21% of 96,000 active; AID 778;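 active = CYP2C19 inhibition above a set limit at 5 µM in the primary screen, cut at about 50% in these data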;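 note: plate controls were negative control wells for no effect and 2.5 mM tranylcypromine positive control for full effect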
CYP2C9 inh: human CYP2C9 inhibition. P11712. CYP2C9 Supersomes, luciferin-H conversion, luminescence. inhibition, % at 5 µM. 20% of 96,000 active. AID 777;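 active = blocking of liver enzyme CYP2C9 beyond about 50% at 5 µM, limit read from the data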
Target sequence (P11712 whole entry, looked up): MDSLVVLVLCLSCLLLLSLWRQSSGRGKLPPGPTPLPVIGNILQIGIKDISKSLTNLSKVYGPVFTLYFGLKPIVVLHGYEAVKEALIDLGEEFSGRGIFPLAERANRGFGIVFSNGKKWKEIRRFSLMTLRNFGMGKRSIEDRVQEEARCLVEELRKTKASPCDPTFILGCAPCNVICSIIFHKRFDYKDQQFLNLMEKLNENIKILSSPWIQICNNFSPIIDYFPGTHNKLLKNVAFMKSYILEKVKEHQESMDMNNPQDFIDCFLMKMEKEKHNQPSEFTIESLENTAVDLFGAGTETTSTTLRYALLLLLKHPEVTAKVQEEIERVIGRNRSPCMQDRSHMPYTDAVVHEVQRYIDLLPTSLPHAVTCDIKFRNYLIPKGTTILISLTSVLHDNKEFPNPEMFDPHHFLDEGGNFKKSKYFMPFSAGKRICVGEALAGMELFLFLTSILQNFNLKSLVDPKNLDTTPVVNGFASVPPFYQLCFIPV
CYP2C9 act: increases human cytochrome P450 2C9 activity; 1.4% of 96,000 active; AID 1024; recombinant CYP2C9, luciferin-H conversion, luminescence; stronger effect = higher value; factor 1 = untreated enzyme, 0 = blocked; P11712; activation factor at 5 µM;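 active = activation factor of 2 or more for CYP2C9 at a 5 µM dose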;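 note: 0 = sulfaphenazole-blocked wells and 1 = vehicle-only wells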
CYP2C19 act: activators of human cytochrome P450 2C19; P33261; recombinant CYP2C19, luciferin-H EGE luminescence; stronger effect = higher value; 0 = fully inhibited enzyme, 1 = untreated enzyme; activation factor at 5 µM; 96,000 tested, under 10 active; AID 1025;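 active = activation factor of at least 2 at 5 µM in the primary screen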;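 note: 0 = wells with 2.5 mM tranylcypromine and 1 = vehicle-only wells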
PTK2B oligo ant: Pyk2 (human) oligomerization antagonism; Q14289; Q293 cells, Pyk2 FERM NanoBiT luminescence; stronger effect = lower value; z-score (the deposit names both 25 µM and 10 µM); 0.83% of 99,000 active; AID 1347419;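 active = Z-score of -3 or lower, scaled per plate to the spread of control and sample wells; inactive = z-score above -3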;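 note: negative z-score means lost luminescence so less FERM oligomerization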
An asterisk follows results filed as active; · = not tested or not shown. Only some compounds are listed: those with a hit (about 28% of all), similar ones and a draw of the others.

SMILES	CYP2C19 inhib	CYP2C9 inh	CYP2C9 act	CYP2C19 act	PTK2B oligo ant
COC(=O)c1nnn(-c2nonc2N)c1CSc1nc2ccccc2s1	52*	49	0.5	0.5	-0.96
Clc1ccc(Oc2nnnn2-c2ccccc2)cc1	73*	48	0.5	0.3	-1.1
O=C(NCCCN1CCOCC1)c1cccs1	-4	-17	1.2	1	0.44
CCOc1ccc(NC(=O)CN(C)CC(=O)Nc2ccccc2SC)cc1OCC	·	·	·	·	0.07
CC(C)OC(=O)/C(=C\c1ccc2c(c1)c1ccccc1n2C)NC(=O)c1ccccc1	37	76*	0.2	0.6	-0.74
CCOC(=O)C1=C(c2ccccc2)NC(=S)NC1C (stereo not drawn)	52*	8	0.9	0.5	0.67
CCC1=NC(c2ccccc2OC)N(O)C1(C)C (stereo not drawn)	-1	-6	1.1	1	1.9
Cc1cc2cc(CNC(=O)c3ccc(S(=O)(=O)N4CCCCC4)cc3)ccc2[nH]1	34	79*	0.2	0.7	·
Cc1ccc(-c2nn(CC(=O)NCC3CCCO3)c(=O)c3ccccc23)cc1 (stereo not drawn)	8	16	0.8	0.9	-0.39
O=C(Cn1c(=O)sc2ccccc21)NCCOc1ccccc1F	·	·	·	·	-0.66
N/C(COc1cccc(C(F)(F)F)c1)=N\NC(=O)c1cccnc1Oc1ccccc1	21	-8	1.1	0.8	0.75
Cc1cc(C(=O)Cn2nnc3ccccc3c2=O)c(C)n1-c1ccccc1F	52*	4	1	0.5	-1.1
COc1ccc(OC)c(-n2nnnc2SCC(=O)NCCc2ccccc2)c1	60*	54*	0.5	0.4	-0.8
CC(=O)Nc1ccc(C(=O)OCc2ccc(Cl)cc2)cc1	63*	75*	0.2	0.4	-0.81
COc1ccccc1N1CCN(C(=O)c2ccccc2Oc2ccccc2)CC1	74*	75*	0.3	0.3	-0.78
Cc1cc(C)c[n+](-c2nc3ccccc3nc2C(=C=[N-])C#N)c1	-3	10	0.9	1	-1.2
Cc1cc(C)c(NC(=O)NC(=O)c2ccc(F)cc2)c(C)n1	6	-39	1.4	0.9	0.46
O=C(NNc1cccc(Cl)n1)Nc1ccccc1Cl	38	2	1	0.6	-0.32
Cc1noc2ncnc(Oc3ccc(F)cc3)c12	5	-7	1.1	1	0.91
O=C(CSCC(=O)OCn1nnc2ccccc2c1=O)Nc1ccc(Cl)cc1	25	26	0.7	0.8	0.26
CCc1ccc(C(C)NC(=O)c2ccc(F)cc2)cc1 (stereo not drawn)	55*	51*	0.5	0.4	-0.28
Cc1onc(-c2c(Cl)cccc2Cl)c1C(=O)N/N=C(\N)COc1ccc(Cl)cc1	-2	86*	0.1	1	0.96
COc1ccc2nc(NC(=O)c3cc(C)oc3C)sc2c1	·	·	·	·	0.49
Cc1ccc(N2C(=O)c3n[nH]c(C)c3C2c2cccnc2)cc1 (stereo not drawn)	40	30	0.7	0.6	-1.5
O=C(c1c(F)cccc1F)N1CCN(c2ncccn2)CC1	23	65*	0.3	0.8	2.4
SMILES	CYP2C19 inhib	CYP2C9 inh	CYP2C9 act	CYP2C19 act	PTK2B oligo ant
COc1ccc(-n2sc3c(c2=S)-c2cc(OC)ccc2NC3(C)C)cc1	49	82*	0.2	0.5	-1.2
O=C(OCn1ncc(Br)c(Br)c1=O)c1ccccc1Cl	57*	2	1	0.4	1.7
Cc1ccc(S(=O)(=O)N2CCC(C(=O)OCC(=O)N3CCc4ccccc43)CC2)cc1	-3	-9	1.1	1	0.79
N#Cc1ccc(CSc2nnc(Cc3cccs3)n2Cc2ccco2)cc1	93*	66*	0.3	0.1	0.5
CCOc1ccc(NC(=O)C(C)Oc2ccccc2C(=O)Nc2ccc(C)c(Cl)c2)cc1 (stereo not drawn)	·	·	·	·	-0.53
O=C(Cn1ncnn1)OCc1ccccc1Cl	5	-18	1.2	0.9	-0.43
O=C(CNC(=O)c1ccco1)Nc1ccc(S(=O)(=O)N2CCCC2)cc1	1	26	0.7	1	1.7
CCSc1nnc(NC(=O)C(NC(=O)c2ccc(Cl)cc2)C(C)C)s1 (stereo not drawn)	·	·	·	·	-0.32
COc1ccc(OC)c(C2=NOC(C(=O)Nc3cccnc3)C2)c1 (stereo not drawn)	76*	-99	2*	0.2	0.61
O=C(Oc1cc(-c2ccccc2)no1)c1ccc(F)cc1	-16	-10	1.1	1.2	0.49
COc1cccc(/C=N/NC(=O)c2c(-c3ccccc3)noc2C)c1	50*	67*	0.3	0.5	-0.51
COc1cccc(C(=O)N(Cc2ccc(N(C)C)cc2)C2CCS(=O)(=O)C2)c1 (stereo not drawn)	23	-6	1.1	0.8	-0.49

Screening data: PubChem, Sanford-Burnham Center for Chemical Genomics
